About 4,700 (1.3%) of roughly 370,000 compounds were called active.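 How the source made its calls: active means inhibition above the plate cutoff, the mean of all test compounds on that plate plus 3 SD (cut at about 35% in these data); inactive means the rest.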 Shown is part of a subset that was picked to be rich in actives.
Assay: binders of r(CAG) RNA repeats, primary screen, biochemical, fluorescence (AID 651821);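 further: 0% = DMSO alone and 100% = 100 µM mitoxantrone as full dye displacement; higher means more dye released from RNA so lower well fluorescence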
Conditions: r(CAG) RNA repeat, TO-PRO-1 dye displacement fluorescence; at 3 µM; stronger effect = higher value

Row | Compound | inhibition
1 | C=CCOC/C=C/C#CCN(CC=C)Cc1ccc(OC)cc1OC | -2.46% (inactive)
2 | CCCN1C(=O)c2[nH]nc(-c3ccccc3)c2C1c1ccccc1 (centres undefined) | 0.38% (inactive)
3 | O=C(CSc1nc2sc3c(c2c(=O)n1-c1ccccc1)CCCC3)NN=Cc1ccc(OCc2ccccc2)cc1 | 7.65% (inactive)
4 | C#CCCN([C@H](C(=O)OC)C(C)C)S(=O)(=O)c1ccc(F)cc1Br | 2.16% (inactive)
5 | Cc1ccccc1OCC(=O)Nc1nnc(S(=O)(=O)N2CCCC2)s1 | 37.6% (active)
6 | C#Cc1ccc(NC(=O)C2(C)CCN2C(=O)Cc2ccc(-c3ccccc3)cc2)cc1 (centres undefined) | 9.25% (inactive)
7 | CCOc1cc(/C=C(\C#N)c2nc(-c3cccs3)c(NC(C)=O)s2)ccc1O | 37.7% (active)
8 | CCC(=O)OCCCN1C(=O)CCC12CCC(c1ccccc1)CC2 (centres undefined) | -0.66% (inactive)
9 | N#Cc1c(-c2cccs2)nc(SCC(=O)c2ccc(Br)cc2)[nH]c1=O | 76% (active)
10 | COC(=O)C(C)Oc1ccc2c(-c3cccc([N+](=O)[O-])c3)cc(=O)oc2c1 (centres undefined) | 1.44% (inactive)
11 | COc1ccccc1CCn1cnc(-c2ccccc2)c1C(C)C | -1.16% (inactive)
12 | Nc1ncnc2c1ncn2[C@@H]1O[C@H](C(=O)N[C@@H](CCc2ccccc2)C(=O)NCC(=O)N2CCOCC2)[C@@H](O)[C@H]1O | 4.42% (inactive)
13 | CCCCCCN1CCS(=O)(=O)N(Cc2ccc(C(F)(F)F)cc2)C(C(=O)OC)C1 (centres undefined) | 0.66% (inactive)
14 | CCOC(=O)Cc1csc(SCC(=O)NC(C)C23CC4CC(CC(C4)C2)C3)n1 (centres undefined) | -11.4% (inactive)
15 | Clc1ccc(-n2c(COc3ccccc3)nnc2SCc2nc3ccccc3[nH]2)cc1 | 2.7% (inactive)
16 | CN(C)Cc1ccc(F)cc1Sc1cc(Cl)ccc1Cl | -7.65% (inactive)
17 | COC(=O)Nc1nc2ccc(C(=O)C3CC3)cc2[nH]1 | 4.25% (inactive)
18 | Cc1cccc(OCC(=O)Nc2ccc(C(=O)O)cc2NC(=O)COc2cccc(C)c2)c1 | 50.5% (active)
19 | CCOc1cc(C(=O)Nc2ccc(S(=O)(=O)Nc3cnc4ccccc4n3)cc2)cc(OCC)c1OCC | 66.1% (active)
20 | COC(=O)[C@]1(Cc2ccccc2)NC=C(C(=O)c2ccccc2)[C@@H]1c1cccc(OC)c1 | 4.57% (inactive)
21 | Cc1ccc(OCCCC(=O)Nc2ccc(S(=O)(=O)Nc3cc(C)nc(C)n3)cc2)cc1 | 24.9% (inactive)
22 | COC(=O)C1=C(C)N(Cc2ccccc2C(F)(F)F)C(=NCc2ccc(OC)cc2)NC1c1cccc(C(F)(F)F)c1 (centres undefined) | 1.76% (inactive)
23 | COC(=O)c1ccc2nc(-c3ccc(OC)c(OC)c3)c(Cc3ccccc3)n2c1 | 9.92% (inactive)
24 | O=S1(=O)c2c(cccc2N2CCCCC2)O[C@H](COCc2ccccc2)CN1C1CC1 | 5.4% (inactive)
25 | CC(=O)Nc1ccc(OC[C@@H](O)CN2CCC(C(O)(c3ccccc3)c3ccccc3)CC2)cc1 | -1% (inactive)
26 | COC(=O)[C@]12C[C@H](CC(=O)NCc3ccccc3)C(=O)N(CCC3=CCCCC3)C1=C[C@H](C(C)C)O[C@@H]2C1CC1 | 3.49% (inactive)
27 | COc1ccc(S[C@]2(C(=O)N(C)C)CC(=O)N(c3ccc(OC)cc3)[C@@H]2c2ccc(OC)cc2)cc1 | 2.57% (inactive)

Row | Compound | inhibition
28 | C/C(Cc1ccccc1)=N\NC(=O)CNC(=O)c1cccc(Br)c1 | 1.32% (inactive)
29 | Cc1ccc(C(=O)Oc2coc(CSc3nnc(NC(=O)c4cccs4)s3)cc2=O)cc1C | 68.7% (active)
30 | O=C(Nc1ccc2c(c1)CCC2)c1cccc(S(=O)(=O)N2CCN(c3ccc(F)cc3)CC2)c1 | 13% (inactive)
31 | Cc1nc2cc(NC(=O)CSc3nc4c(C)cccc4cc3C#N)ccc2s1 | 2.03% (inactive)
32 | Nc1[nH]c(=S)nc2nc(-c3ccccc3)c(-c3ccccc3)nc12 | 41.4% (active)
33 | CCN(CCCNC(=O)C1CCN(S(=O)(=O)c2cnc[nH]2)CC1)c1ccccc1 | 1.6% (inactive)
34 | COc1cccc(/C=C2\CC3(OC(C)=O)CCCN2C3)c1 (centres undefined) | 0.45% (inactive)
35 | COc1ccc(-c2cc(C(=O)NC(C(=O)O)C(C)C)c(C)o2)cc1OC (centres undefined) | 6.76% (inactive)
36 | CCCCC(=O)Nc1nnc(S(=O)(=O)N(C)Cc2ccco2)s1 | 5.48% (inactive)
37 | COC(=O)c1cnn2c(C(F)(F)F)cc(-c3ccco3)nc12 | 10.2% (inactive)
38 | C[C@@H]1COc2cccc(N3CCCC3)c2S(=O)(=O)N1C | 1% (inactive)
39 | CC(=O)Nc1cnc(-c2ccc(O)cc2C)cn1 | 1.38% (inactive)
40 | CC(C)CNc1cccc2c1S(=O)(=O)N(Cc1cn(Cc3ccccc3C(F)(F)F)nn1)Cc1ccccc1O2 | 7.51% (inactive)
41 | CCOC(=O)C1Nc2ccc(C(F)(F)F)cc2C2C=CCC12 (centres undefined) | 60.5% (active)
42 | Cc1ccnc(NS(=O)(=O)c2ccc(NC(=O)c3oc4ccccc4c3C)cc2)n1 | 33.1% (inactive)
43 | Cc1ccc(F)c(S(=O)(=O)NC(=O)C2(C)CCN2C(=O)CCc2cccs2)c1 (centres undefined) | 3.47% (inactive)
44 | O=C(NC(=S)Nc1ccccc1C(=O)O)c1ccc(-c2ccc(Br)cc2)o1 | 69.5% (active)
45 | CC(C)c1ccc(CC(=O)N2CCC2(C)C(=O)NS(=O)(=O)c2ccc(C(C)(C)C)cc2)cc1 (centres undefined) | 71% (active)
46 | CCN(CC)Cc1c(C(=O)OC)nnn1-c1nonc1N | -2.7% (inactive)
47 | Cn1c(=O)c2ccccc2n(CC(=O)Nc2ccc3c(c2)OCCO3)c1=O | -1.32% (inactive)
48 | COc1ccc(C(=O)OCCN2CCN(C3CN(Cc4cn(Cc5ccccc5F)nn4)S(=O)(=O)C3)CC2)cc1OC (centres undefined) | 1.05% (inactive)
49 | O=C(N[C@H](C(=O)N1CCC[C@H]1C(=O)NCCc1ccccc1Cl)c1ccccc1)c1ccccc1 | 3.45% (inactive)
50 | COC(=O)[C@@]12CCCCC3=C1N(CCC3)C(=O)[C@H]2CC(=O)NCc1cccc2ccccc12 | 3.84% (inactive)
51 | COC(=O)C1[C@H]2SC(C)(C)C(C(=O)OC)N2C(=O)N1Cc1nc2ccccc2s1 (some centres undefined) | -2.88% (inactive)
52 | COc1ccc(NC(=O)N(C)C[C@@H]2OCCCC[C@@H](C)Oc3ccc(NC(=O)NC4CCCCC4)cc3C(=O)N([C@H](C)CO)C[C@@H]2C)cc1 | 10% (inactive)
53 | O=C(O)c1ccc(N/N=C/c2cn(-c3ccccc3)nc2-c2cccs2)cc1 | 70.5% (active)
54 | CCN1C(=O)[C@@H]2[C@@H]3CN(S(=O)(=O)c4ccccc4C)[C@@H](c4ccc(Cl)cc4)[C@@H]3C(=O)C[C@@H]2C1=O | 8.04% (inactive)

From PubChem BioAssay AID651821 (The Scripps Research Institute Molecular Screening Center, 2012)
